# Screening results from PubChem BioAssay.
# Compounds with a hit are over-represented: about 2.4% of the library has one in this group of screens.
# D2 antagonist – HTS Assay for Allosteric Antagonists of the Human D2 Dopamine Receptor: Primary Screen for Antagonists; D(2) dopamine receptor (Homo sapiens), P14416; HEK293 TREx D2 cells, calcium flux, dopamine EC80; inhibition, % at 10 µM; hit rate 2% among 340,000; in the data active = inhibition above about 30%; inactive = below that, where a call was filed; note: 0% is about no effect
# Target sequence (P14416 whole entry, looked up): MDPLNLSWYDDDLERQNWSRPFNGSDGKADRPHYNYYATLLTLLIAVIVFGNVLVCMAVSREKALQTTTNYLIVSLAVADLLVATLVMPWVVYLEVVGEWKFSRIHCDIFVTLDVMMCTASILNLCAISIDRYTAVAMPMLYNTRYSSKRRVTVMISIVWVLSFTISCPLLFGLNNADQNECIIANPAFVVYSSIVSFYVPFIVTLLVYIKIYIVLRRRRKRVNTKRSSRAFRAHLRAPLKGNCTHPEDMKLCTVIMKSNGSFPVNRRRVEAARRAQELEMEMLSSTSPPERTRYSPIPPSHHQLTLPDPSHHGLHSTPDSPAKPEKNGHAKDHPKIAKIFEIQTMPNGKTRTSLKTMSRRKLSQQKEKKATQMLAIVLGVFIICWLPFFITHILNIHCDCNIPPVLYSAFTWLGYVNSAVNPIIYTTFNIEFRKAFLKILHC
#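 Calcium mobilization kinetics were recorded at 1 s intervals in tetracycline-induced HEK293 T-REx D2 cells, first for 180 s after compound addition and then 180 s after EC80 dopamine.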
# D2 ag-1 – Beta-Arrestin HTS for Positive Allosteric Modulators of the Human D2 Dopamine Receptor: Agonists; hit rate 0.084% among 360,000; DiscoveRx PathHunter D2 beta-arrestin, luminescence, 90 min; 100% = 57 uM dopamine signal; D(2) dopamine receptor (Homo sapiens), P14416; activation, % (concentration not given with the values); AID 624465, 2012; in the data active = activation above about 40%; inconclusive = between about 15% and that limit
#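 DiscoveRx PathHunter D2 beta-arrestin cells (2,100/well) attached overnight, then compound-stimulated 90 min at 37 C in HBSS/10 mM HEPES/0.1% Tween-20 buffer; beta-galactosidase complementation read by luminescence after 1 h at ambient temperature. Dopamine 57 uM final (EC100) as control.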
# D2 PAM-1 – Beta-Arrestin HTS for Positive Allosteric Modulators of the Human D2 Dopamine Receptor: Potentiators. hit rate 0.23% among 360,000. AID 624464, 2012. potentiation, % (concentration not given with the values). DiscoveRx D2 beta-arrestin cells, luminescence, 90 min; 100% = 57 uM dopamine signal; in the data active = potentiation above about 50%; inconclusive = mostly about 30% to 49%
#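 D2 cells co-treated with compound plus 50 nM dopamine (EC20) for 90 min at 37 deg C to detect potentiation. Beta-arrestin recruitment was read as enzyme-fragment luminescence after 1 h at ambient temperature. Full response was set by 57 uM dopamine.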
# D2 PAM-2 – HTS Assay for Positive Allosteric Modulators of the Human D2 Dopamine Receptor: Primary Screen for Potentiators | HEK293 T-REx D2, calcium flux, EC20 dopamine potentiation | potentiation, % at 10 µM | hit rate 0.34% among 340,000 | AID 485347, 2010;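 active = potentiation over 3 SD above the plate norm, cut at about 30% in these data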; note: 0% is about no effect
#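 Potentiation of an EC20 dopamine calcium response is measured in a force-coupled, tetracycline-inducible Hek293 Trex D2 line. Compound-only kinetic reads over 180 s flag agonists before dopamine addition.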
# D2 ag-2 – HTS Assay for Allosteric Agonists of the Human D2 Dopamine Receptor: Primary Screen for Agonists; hit rate 0.53% among 340,000; D(2) dopamine receptor (Homo sapiens), P14416; HEK293 T-REx D2 cells, calcium flux agonist mode; activation, % at 2 µM;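 active = activation over 3 SD above normal in the single-dose calcium agonist read, cut at about 30% in these data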; note: 0% is about no effect
#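 Agonism scored from kinetic calcium signal (1 read/sec, 180 s) following compound pin transfer, after a 10 s baseline. Cells: HEK293 Trex line expressing inducible D2 receptor coupled to calcium, dye-loaded after overnight culture at 30 C.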
# D3 arrestin ag – qHTS of D3 Dopamine Receptor Agonist: D3 Dopamine Receptor B-arrestin Agonist Confirmatory Assay. Potency, µM (series often up to 76.9 µM), inactives show top-dose activation, hits mostly activators. hit rate 4% among 2,300. shares compounds with D2 ag-2. DiscoveRx D3 beta-arrestin cells, luminescence, 90 min;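 note: potency is the fitted concentration of half-maximal effect; 100% = dopamine control response; nearly all actives have a fitted effect of over 70% in size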
# D2 ag-3 – qHTS of D3 Dopamine Receptor Agonist: D2 Dopamine Receptor B-arrestin Agonist Counterscreen. shares compounds with D2 ag-2. DiscoveRx PathHunter D2 beta-arrestin, luminescence, 90 min; response scale: percent relative to full dopamine signal. Potency, µM (series often up to 76.9 µM), inactives show top-dose activation, hits mostly activators. hit rate 5.9% among 2,300. AID 720507, 2013; note: potency is the fitted concentration of half-maximal effect; % of control where 0% means no effect; nearly all actives have a fitted effect of over 70% in size
# * marks the source's active call; other numbers are inactive results; ? = inconclusive; . = no result given; ! = not active in a repeat. Unless noted, calls come from the whole dose curve; as a rule, active = well fitted activation curve with a large enough effect; inconclusive = small, poorly fitted or top-dose-only effect; inactive = flat fitted curve, though single readings scatter.
SMILES,D2 antagonist,D2 ag-1,D2 PAM-1,D2 PAM-2,D2 ag-2,D3 arrestin ag,D2 ag-3
CCCS(=O)(=O)N1CCCC(C(=O)NCCCN2CCN(c3cccc(Cl)c3)CC2)C1 (configuration not stated),51.2*,6.9,-29.1,-22.6,47.6*,?,21.6%
CN(C1CCCCC1)S(=O)(=O)c1ccc(F)c(C(=O)Nc2ccc(C(F)(F)F)cc2)c1,.,.,.,1.8,.,.,.
CC1(C)CC(=O)/C(=C(\O)CCCN2C(=O)c3ccccc3C2=O)C(=NCC(=O)O)C1,-8.8,1.5,-3.0,15.0,0.6,.,.
COc1ccc(Cn2nnnc2CN2CCc3ccccc3C2)cc1,34.4*,?,11.3,-11.1,56.7*,6.3%,?
O=C(CSc1cn(CC(=O)N2CCCC2)c2ccccc12)Nc1ccc(Cl)cc1,.,.,.,5.4,0.6,.,.
COc1cc(C2Nc3cccc4cccc(c34)N2)ccc1O,4.3,8.7,-6.4,-2.1,-0.1,.,.
O=C(c1cncc(Br)c1)N1CCN(S(=O)(=O)c2ccccc2)CC1,12.0,5.5,-2.8,4.1,0.6,.,.
CCc1noc(C)c1C(=O)NNC(=O)c1nn(CC)c(=O)c2ccccc12,12.1,-5.3,25.5,-0.9,-1.2,.,.
CCc1nc(C)cn1S(=O)(=O)c1cc(Br)c(C)cc1OC,-7.0,-1.3,-12.0,18.3,-1.5,.,.
O=S(=O)(NC1CCN(S(=O)(=O)c2c(F)cccc2F)C1)c1ccc2c(c1)OCCO2 (configuration not stated),-9.3,.,.,-1.9,0.0,13.3%,9.7%
COC(=O)c1sc2cccc(F)c2c1S(=O)(=O)NCc1ccc(F)cc1,.,.,.,8.8,0.4,.,.
CCN1CCN(S(=O)(=O)c2ccc(Cl)c(C(=O)NC3CC3)c2)CC1,-53.0,-2.5,-5.6,-6.6,0.9,.,.
O=C(CCN1CCN(c2ccccc2)CC1)Nc1ccc2c(c1)OCO2,108.3*,?,-14.1,-26.7,102.6*,?,?
O=C(Cn1c2ccc(F)cc2c2nc3n(c(=O)c21)CCS3)Nc1ccc(Cl)cc1F,-8.2,0.8,-9.6,6.8,-0.5,.,.
Cc1nn(C)c(C)c1/C=C(/C(=O)C(C)C)n1cncn1,9.5,-1.9,-12.1,-6.2,4.0,-7.4%,-4.9%
Cc1cc(C(F)F)n2nc(C(=O)Nc3cc(C)on3)nc2n1,-18.3,0.1,-14.4,3.8,0.3,-9.3%,-3.8%
Cc1cccc(NC(=O)CSc2nc3n[nH]c(C)c3c(=N)n2-c2cccc(Cl)c2)c1,.,.,.,-9.2,0.9,.,.
COc1ccc(CC(=O)NC(C)(C)CC(C)=O)cc1OC,-11.0,-2.1,0.0,5.5,0.1,.,.
COc1ccc(OC)c(CNc2ccc([N+](=O)[O-])cc2C)c1,8.5,-1.3,-1.3,-25.6,57.0*,-11.7%,3.1%
CCOC(=O)c1c(CN2CCCCC2)oc2ccc(O)cc12,-1.3,-4.3,-19.9,-7.3,2.7,.,.
Cc1ccc(C(=O)NC2CC3CCC(C2)N3Cc2ccco2)cc1 (configuration not stated),21.4,-3.2,-36.2,-26.2,0.1,.,.
Cc1cc(C)cc(NC(=O)C(=O)NCC(c2cccnc2)N2CCc3ccccc3C2)c1 (configuration not stated),.,.,.,8.2,-1.2,.,.
COc1cccc(NC(=O)C2CCCN2C(=O)Nc2cccc(F)c2)c1 (configuration not stated),1.5,-1.6,2.9,-1.8,0.5,.,.
CC1CCN(CCCCOc2ccc(C(=O)c3ccccc3)cc2)CC1,.,-3.1,-15.3,-19.8,.,.,.
O=C(NCC(O)c1ccc([N+](=O)[O-])cc1)Nc1ccccc1 (configuration not stated),6.2,-2.9,-12.0,0.3,-0.3,.,.
SMILES,D2 antagonist,D2 ag-1,D2 PAM-1,D2 PAM-2,D2 ag-2,D3 arrestin ag,D2 ag-3
COc1ccc(NC(=O)CSc2ccc3nnc(CCNC(=O)c4ccccc4)n3n2)cc1,21.2,-3.2,-9.2,-2.9,0.0,-7.6%,2.5%
CC(C)(CO)NS(=O)(=O)c1ccc2c(c1)Cc1cc(S(=O)(=O)NC(C)(C)CO)ccc1-2,21.7,5.7,-3.6,-2.8,-1.7,13.2%,2.9%
Cc1ccc(C(=O)N2CCN(Cc3ccccc3)CC2)o1,-13.6,10.0,-45.2,-17.7,50.2*,-0.5%,2.9%
CCCCN1CC(c2nc3ccccc3n2CCCCOc2cccc(C)c2C)CC1=O (configuration not stated),.,.,.,1.7,1.1,.,.
Cc1cc(C)c2c(=O)cc(C(=O)Nc3ccc(C)c(Cl)c3)oc2c1,.,.,.,-30.8,-1.0,.,.
CC(C)(C)OC(=O)N[C@H](C(=O)OC(C)(C)C)c1ccc2ccccc2c1,-5.9,-5.0,-0.6,14.6,-1.1,2.1%,-3.5%
COc1cc2c(cc1OC)C(=Cc1ccc(N(C)C)cc1)C=C2,.,-5.3,-9.7,.,.,.,.
C=C(C)COc1ccc(-c2[nH]ncc2-c2ccc(OC)cc2)c(O)c1,-14.1,1.5,-4.9,8.9,.,.,.
S=C(NCc1ccccc1)NC1CCCCC1,2.8,-0.5,-6.6,-10.6,-0.1,.,.
CN(CCOC(=O)c1cccc(Br)c1)C(C)(C)C,31.1*,-4.1,-12.3,-18.1,70.6*,-0.8%,-5.1%
COC(=O)Cn1c2ccc(F)cc2c2nc(C)sc21,-6.0,-3.7,-7.2,-23.5,37.8*,7.1%,-2.2%
O=C(NCCCn1ccnc1)C(=O)NCC(c1ccco1)N1CCN(c2ccccc2)CC1 (configuration not stated),16.3,54.4*,15.3,-23.9,63.4*,19.9%,?
O=C(CSc1nnc(Cc2ccccc2)n1-c1ccc(Cl)cc1)N1CCOCC1,-4.4,-0.3,-7.8,2.3,40.0*,2.1%,-1.5%
